From PubChem BioAssay (Tox21) come the findings set out here.

Results filed as inconclusive are left out. Values without a mark were called inactive. The call rests on the fitted dose curve. Positions of bridges follow the written chain, without caps; N, C: chain ends. Non-standard residues stand in square brackets, D forms with d. Residues, ends and D or L forms follow the SMILES beside them. hArg = N=C(N)NCCCC[C@H](N)C(=O)O; Mpa = O=C(O)CCS

This assay in a line: qHTS assay to identify small molecule agonists of the AP-1 signaling pathway - cell viability counter screen (AID 1159525). Further: nearly all actives have a fitted effect of over 55% in size. Conditions: ME-180 (cervical carcinoma) AP-1-bla cells viability, ATP luminescence, 5 h; series mostly up to 76.8 µM; viability change, negative = cytotoxic: at the top concentration. The source says: National Center for Advancing Translational Sciences [NCATS]
NIH Chemical Genomics Center [NCGC]
U.S. Environmental Protection Agency [EPA]
National Institutes of Environmental Health Sciences [NIEHS]
National Toxicology Program [NTP]
U.S. Food and Drug Administration [FDA]
Activator protein-1 (AP-1), a transcription factor, plays an important role in tumor genesis by regulating genes involved in cell proliferation, differentiation, apoptosis, and angiogenesis. AP-1 activity is induced by a complex network of signaling pathways that involves extracellular signals, such as growth factors. The AP-1 protein complex formed from c-Fos and c-Jun binding to the AP-1 response element results in transcriptional activation of genes containing such elements within their promoter.
Low molecular weight molecules have been discovered and developed to modulate various components of these signaling pathways, for example, MAP kinase inhibitors. However, many points of pathway modulation remain untested due to the lack of chemical probes making this signaling locus of general interest.
Using a beta-lactamase reporter-gene under control of the AP-1 response element, a cell-based assay [CellSensor(TM) AP-1-bla ME-180 developed by Invitrogen Corp.] was used to measure EGF-induced signaling. The Tox21 10K library compounds were measured for their ability to positively modulate the action of EC50 EGF on reporter gene activity. Compounds were screened in a 15-pt titration series in 1536-well format. The cytotoxicity of the Tox21 compound library against this cell line was tested in parallel by measuring the intra cellular ATP content in the same wells.
Tox21 Assay Protocol Summary:
2500 cells/5uL in Opti-MEM medium containing 0.5% dialyzed FBS, 0.1 mM NEAA, 1 mM sodium pyruvate and 10 mM HEPES was dispensed into 1536-well black wall/clear bottom plates using a Multidrop dispenser and cells were cultured at 37 degrees Celsius overnight. Next day 23 nL of compounds dissolved in DMSO, positive controls or DMSO were delivered to each well using a pin tool. The plates were incubated at 37 degrees Celsius for 5 hours. 1 uL of LiveBLAzerTM B/G FRET substrate (Solution A+B+C+D) was added to each well using a Flying Reagent Dispenser. After incubated at room temperature for 2.5 hours the plates were measured on an EnVision plate reader at Excitation 405nm, Emission1=460nm and Emission 2=530nm. The %Activity was determined from the ratio of 460nm/530nm.
After the plates were read for Beta-Lactamase assay on Envision; 3 ul Cell Titer Glo (Promega) was added to measure the cytotoxicity and the plates were then incubated at RT in dark for 30 min. The luminescence was read on ViewLux (Perkin Elmer, Shelton, CT) using 6 sec exposure. ViewLux data was expressed as relative luminescence units.
For primary data analysis, raw plate reads for each titration point were first normalized relative to […] EGF control (100%) and DMSO only wells (basal, 0%).
For primary data analysis for viability assay, raw plate reads for each titration point were first normalized Tetra n-octyl ammonium bromide control (-100%) and DMSO (control, 100%).
(In qHTS, concentration-response curves come from the screen itself.)
For the compound `CC(N)CCCC(C)(C)O` (stereo not given), the “viability change, negative = cytotoxic” value is 6.91% [at 35.3 µM].

As to `CC(C)COC(=O)c1ccccc1`, the “viability change, negative = cytotoxic” value is -1.54%.

As for `C=CCCCCCCCC`, the “viability change, negative = cytotoxic” value is -4.57%. Take `COS(=O)(=O)O`: the “viability change, negative = cytotoxic” value was -0.438%. Take `CCCC(=O)OCCC(C)CCC=C(C)C` (stereo not given): the “viability change, negative = cytotoxic” value was -1.72%. Under `CCOC(CN1CCN(CC(C)C(=O)c2ccccc2)CC1)c1ccccc1` (stereo not given) stands 14.4% [at 15.8 µM]; under `CC(C)C[C@@H]1[C@H](c2ccccc2)OC(=O)N1CCCN1CCCCCC1`, 0.326% [at 35.3 µM].

In the case of `CC1=C(O)C(=O)C(C)O1` (stereo not given), the “viability change, negative = cytotoxic” value is 2.4%. `Cn1c(=O)c2[nH]c(Br)nc2n(C)c1=O`: the “viability change, negative = cytotoxic” value was 5.46% [at 35.3 µM].

Consider `CC(=O)Nc1ccc(OC(=O)c2ccccc2OC(C)=O)cc1`, for which the “viability change, negative = cytotoxic” value is 1.99% [at 35.3 µM]. The value for `Cc1c(Cl)cccc1Cl` was 6.3%; that for `CCCCCCCCCOC(=O)c1ccccc1C(=O)OCCCCCCCCC` was 4.49%; that for `CC(C)Nc1ccccc1` was 16.6%. In the case of `CC(C)NCC(O)c1ccc2ccccc2c1` (stereo not given), the “viability change, negative = cytotoxic” value is 2% [at 35.3 µM].

Turning to `CCCC(=O)Nc1ccc(OCC(O)CNC(C)C)c(C(C)=O)c1` (stereo not given), the “viability change, negative = cytotoxic” value was 5.23% [at 35.3 µM].

With `CC(C)=CCC/C(C)=C/COC=O`, the “viability change, negative = cytotoxic” value is -2.95%. `NC(=O)[C@@H]1CSSCCC(=O)N[C@@H](CCCCN=C(N)N)C(=O)NCC(=O)N[C@@H](CC(=O)O)C(=O)N[C@@H](Cc2c[nH]c3ccccc23)C(=O)N2CCC[C@H]2C(=O)N1` ([Mpa][hArg]GDWPC-NH2; disulfide 1-7): the “viability change, negative = cytotoxic” value is -2% [at 35.3 µM].

As for `CCO`, the “viability change, negative = cytotoxic” value was 0.865%. For `Cc1cccc(Cl)c1`, the “viability change, negative = cytotoxic” value was -10.5%. As to `Cc1c(C(=O)c2c[nH]n(C)c2=O)ccc(S(C)(=O)=O)c1C1=NOCC1`, the “viability change, negative = cytotoxic” value is 1.61% [at 35.3 µM].

For `OCCN1CCOCC1`, the “viability change, negative = cytotoxic” value is -7.1%. Regarding `CC12CCC(C1)C(C)(C)C2O` (stereo not given), the “viability change, negative = cytotoxic” value is -1.45%.

Regarding `COC(=O)CCCCC(CCSS/C(CCO)=C(\C)N(C=O)Cc1cnc(C)nc1N)SC(C)=O` (stereo not given), the “viability change, negative = cytotoxic” value was 0.838% [at 35.3 µM]. Regarding `OCC1CCC(CO)CC1` (stereo not given), the “viability change, negative = cytotoxic” value was 1.82%.

Regarding `CC1=C(C(=O)O)N2C(=O)[C@@H](NC(=O)[C@H](N)C3=CCC=CC3)[C@H]2SC1`, the “viability change, negative = cytotoxic” value is 11.5% [at 35.3 µM].

Turning to `CCCCCc1cccc(=O)o1`, the “viability change, negative = cytotoxic” value was 5.85%. On to `CCCCOC(=O)[C@H](C)O`, for which the “viability change, negative = cytotoxic” value was 6.91%. For `O=C(O)c1cc2ccccc2nc1C(=O)O`, the “viability change, negative = cytotoxic” value is -33%. As to `C/C=C(\C)C(C)=O`, the “viability change, negative = cytotoxic” value is -10.1%. The value for `CCC(C)C(C)=O` (stereo not given) was 3.28%; that for `CCC[C@@H]1C[C@@H](C(=O)N[C@@H]([C@H]2O[C@H](SC)[C@H](O)[C@@H](O)[C@H]2O)[C@@H](C)O)N(C)C1` was 8.07% [at 35.3 µM]; that for `CC1(C)CC(OC(=O)CCCCCCCCC(=O)OC2CC(C)(C)NC(C)(C)C2)CC(C)(C)N1` was -4.65% [at 15.8 µM]. As for `CC1(C)O[C@H]2CC(=O)OC[C@]23[C@H]2CC[C@@]4(C)[C@H](c5ccoc5)OC(=O)[C@H]5O[C@]54[C@]2(C)C(=O)C[C@@H]13`, the “viability change, negative = cytotoxic” value was 3.77% [at 35.3 µM]. The value for `Cc1ccc(C)c([N+](=O)[O-])c1` was 4.76%; that for `CC1=C(C(=O)O)N2C(=O)[C@@H](NC(=O)[C@H](N)c3ccccc3)[C@H]2SC1` was 1.78% [at 35.3 µM]. With `CCOC(=O)CC1(C)OCC(C)O1` (stereo not given), the “viability change, negative = cytotoxic” value was -0.316%.

Turning to `CC(C)C1OCCN1CCOC(=O)NCCCCCCNC(=O)OCCN1CCOC1C(C)C` (stereo not given), the “viability change, negative = cytotoxic” value was 2.96%. With `O/N=C/C=N/O`, the “viability change, negative = cytotoxic” value was 1.82%.

With `CCN1CCCC1CN` (stereo not given), the “viability change, negative = cytotoxic” value is -1.29% [at 35.3 µM]. As for `CCCCCCCCCOC(=O)CCCCC(=O)OCCCCCCC`, the “viability change, negative = cytotoxic” value was 1.28%.
